{"source": "PubChem BioAssay (EPA / NIEHS)", "note": "The source made the active and inactive calls. How the source made its calls: active means hit-call score of the fitted dose curve at least 0.9, where 1 is the maximum; inactive means score below 0.9.", "data": [{"molecular_target": "Myc proto-oncogene protein (Homo sapiens) (UniProt P01106)", "sequence (P01106 whole entry, looked up)": "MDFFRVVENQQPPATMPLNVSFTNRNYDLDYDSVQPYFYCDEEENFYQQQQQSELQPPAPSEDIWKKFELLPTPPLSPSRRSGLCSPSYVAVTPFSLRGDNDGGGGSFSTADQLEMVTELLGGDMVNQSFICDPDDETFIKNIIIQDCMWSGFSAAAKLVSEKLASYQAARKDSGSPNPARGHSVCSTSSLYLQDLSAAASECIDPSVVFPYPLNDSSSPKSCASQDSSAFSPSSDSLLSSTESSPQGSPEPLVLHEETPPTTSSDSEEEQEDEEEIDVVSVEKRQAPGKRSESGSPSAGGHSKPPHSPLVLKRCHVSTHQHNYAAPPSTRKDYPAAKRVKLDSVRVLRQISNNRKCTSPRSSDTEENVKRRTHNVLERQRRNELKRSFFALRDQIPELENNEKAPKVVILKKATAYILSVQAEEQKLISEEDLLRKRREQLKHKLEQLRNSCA", "assay": "ATG_Myc_CIS: Attagene CIS-FACTORIAL HepG2 Assay for human Myelocytomatosis (Myc) Proto-Oncogene Transcription Factor (AID 2282990)", "details": "HepG2, Attagene cis-reporter transcription factor activity; actives raise or lower the signal", "summary_of_the_method": "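Transiently transfected HepG2 cells bearing cis-promoter reporter units for endogenous transcription factors; 24 h exposure. Reporter mRNA measured by RT-PCR, 6-FAM primer extension, HpaI cut and capillary electrophoresis; bidirectional fit relative to DMSO.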", "values": [{"smiles": "CN(C)[C@@H]1C(=O)C(C(N)=O)=C(O)[C@@]2(O)C(=O)C3=C(O)c4c(O)ccc(Cl)c4[C@@](C)(O)[C@H]3C[C@@H]12", "outcome": "inactive"}, {"smiles": "Nc1ccc(-c2ccccc2)cc1", "outcome": "inactive"}, {"smiles": "CCN(N=O)C(N)=O", "outcome": "inactive"}, {"smiles": "O=CCCl", "AC50": "24.5 µM (active)"}, {"smiles": "CCCCCCCCCCBr", "outcome": "inactive"}, {"smiles": "C=C(C)[C@@H]1CC=C(C=O)CC1", "outcome": "inactive"}, {"smiles": "BrCC(Br)c1ccccc1", "note": "(centres undefined)", "outcome": "inactive"}, {"smiles": "Cc1cc(Cl)ccc1O", "outcome": "inactive"}, {"smiles": "BrCCCCBr", "outcome": "inactive"}, {"smiles": "Brc1c(Br)c(Br)c(Oc2c(Br)c(Br)c(Br)c(Br)c2Br)c(Br)c1Br", "outcome": "inactive"}, {"smiles": "CC(C)(c1ccc(O)c(-c2ccccc2)c1)c1ccc(O)c(-c2ccccc2)c1", "outcome": "inactive"}, {"smiles": "CN(N=O)C(N)=O", "outcome": "inactive"}, {"smiles": "CCNc1nc(NCC)nc(SC)n1", "outcome": "inactive"}, {"smiles": "Brc1ccc(Oc2c(Br)cc(Br)cc2Br)c(Br)c1", "outcome": "inactive"}, {"smiles": "Clc1cnc(Oc2ccc(Oc3ncc(Cl)cc3Cl)cc2)c(Cl)c1", "outcome": "inactive"}, {"smiles": "CCCCCCCCBr", "outcome": "inactive"}, {"smiles": "Cc1cc(Cl)ccc1OCCCC(=O)O", "outcome": "inactive"}, {"smiles": "CCCCC(CC)C(=O)Cl", "note": "(centres undefined)", "outcome": "inactive"}, {"smiles": "CCCCCCCCCCCCBr", "outcome": "inactive"}, {"smiles": "Nc1nc(=S)[nH][nH]1", "outcome": "inactive"}, {"smiles": "N#Cc1ccccc1N", "outcome": "inactive"}, {"smiles": "O=[N+]([O-])c1cc([As](=O)(O)O)ccc1O", "outcome": "inactive"}, {"smiles": "N#Cc1ccccc1Cl", "outcome": "inactive"}, {"smiles": "CCOP(=S)(OCC)O/N=C(\\C#N)c1ccccc1", "outcome": "inactive"}, {"smiles": "c1csc(-c2ccc(-c3cccs3)s2)c1", "outcome": "inactive"}, {"smiles": "OC(c1ccc(Cl)cc1)(c1ccc(Cl)cc1)c1cccnc1", "outcome": "inactive"}, {"smiles": "CC(C)C(C)(N)C#N", "note": "(centres undefined)", "outcome": "inactive"}, {"smiles": "CC(C)CC(C)(c1ccc(O)cc1)c1ccc(O)cc1", "outcome": "inactive"}, {"smiles": "OCC(c1ccc(Cl)cc1)c1ccc(Cl)cc1", "outcome": "inactive"}, {"smiles": "FC(F)OCC(F)(F)C(F)(F)F", "outcome": "inactive"}, {"smiles": "CC(=O)CN(CC(C)=O)N=O", "outcome": "inactive"}, {"smiles": "CCC[CH2][Sn]([CH2]CCC)([CH2]CCC)[CH2]CCC", "outcome": "inactive"}, {"smiles": "Cc1cc(-c2cc(C)c(N)c(C)c2)cc(C)c1N", "outcome": "inactive"}, {"smiles": "CC(=O)C(F)(F)C(F)(F)F", "outcome": "inactive"}, {"smiles": "Cc1ccc(CCl)cc1", "outcome": "inactive"}, {"smiles": "CC(F)(F)CC(F)(F)F", "outcome": "inactive"}, {"smiles": "COC(F)(C(F)(F)C(F)(F)F)C(F)(C(F)(F)F)C(F)(F)F", "note": "(centres undefined)", "outcome": "inactive"}, {"smiles": "c1ccc2c(c1)Oc1ccccc1O2", "outcome": "inactive"}, {"smiles": "COC(=O)Nc1cccc(OC(=O)Nc2cccc(C)c2)c1", "outcome": "inactive"}]}]}
